# Screening results from PubChem BioAssay.
# Sampled rows, rich in hits. Any-hit rate of the full collection: about 7.6%.
# Tau filament bind: tau filament binding; Potency, µM (highest dose often 57.1 µM), for the others: at the highest dose activity change, negative = inhibition; 2% of 71,000 active; P10636; recombinant tau filaments, thioflavin S fluorescence, 15 h; filaments grown with octadecylsulfate alongside compound; AID 596;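 also: % is scaled to controls: 0 for no effect and ±100 for the full control effect; actives lower thioflavin S fluorescence by blocking filaments or displacing dye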
#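 Read-out: ThS fluorescence, 450 nm excitation/510 nm emission; lower signal marks blocked filament formation or displaced dye. Tau at 1 uM with 30 uM ODS, 10 uM ThS, 5 mM DTT, 100 mM NaCl, 10 mM HEPES pH 7.4; 15 h, 37 C.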
# TSHR agonist: agonists of human thyroid stimulating hormone receptor. 0.48% of 73,000 active. Potency, µM (highest dose often 57.1 µM), for inactives: top-dose activation, actives largely listed as activators. HEK293-CNG-TSHR cells (CNG channel as cAMP sensor), membrane potential dye, cAMP. AID 926. P16473; active = well fitted activation curve with a large enough effect in the main read-out, with a control signal flat, not every such curve was filed as active; inconclusive = small, poorly fitted or top-dose-only effect, or a change in a side signal; inactive = no such curve, though single readings can be large or run the other way; % of control where 0% means no effect;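 also: the control signal comes from parental cells without the receptor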
# Target sequence (P16473 whole entry, looked up): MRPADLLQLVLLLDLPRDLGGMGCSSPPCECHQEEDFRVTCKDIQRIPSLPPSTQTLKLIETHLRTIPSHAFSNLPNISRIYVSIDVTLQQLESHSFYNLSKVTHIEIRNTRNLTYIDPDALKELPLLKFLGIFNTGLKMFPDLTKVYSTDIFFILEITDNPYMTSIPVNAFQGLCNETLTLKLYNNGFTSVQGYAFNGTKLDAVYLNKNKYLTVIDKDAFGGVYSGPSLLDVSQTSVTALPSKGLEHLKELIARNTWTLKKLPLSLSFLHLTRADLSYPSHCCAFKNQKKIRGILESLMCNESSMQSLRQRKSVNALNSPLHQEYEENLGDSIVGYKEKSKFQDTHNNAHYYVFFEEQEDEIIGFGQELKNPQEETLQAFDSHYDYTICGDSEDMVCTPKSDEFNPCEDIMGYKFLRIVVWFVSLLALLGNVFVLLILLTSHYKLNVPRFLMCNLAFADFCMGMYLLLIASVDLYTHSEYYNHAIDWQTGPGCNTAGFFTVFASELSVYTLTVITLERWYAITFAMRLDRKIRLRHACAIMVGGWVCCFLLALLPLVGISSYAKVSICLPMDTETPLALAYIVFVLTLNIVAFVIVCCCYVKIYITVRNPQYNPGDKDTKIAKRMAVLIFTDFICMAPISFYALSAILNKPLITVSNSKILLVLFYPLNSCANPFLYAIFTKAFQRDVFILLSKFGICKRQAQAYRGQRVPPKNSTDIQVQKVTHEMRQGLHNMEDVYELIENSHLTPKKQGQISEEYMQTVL
#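 HEK 293 cells stably expressing TSHR and a cAMP-gated CNG channel; parental CNG-only cells as counterscreen. Cells preloaded 60 min with membrane potential dye plus 100 uM RO 20-1724, then compound 30 min; fluorescence read at 590 nm.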
# CRE Fsk mod: alters forskolin-stimulated CRE reporter signaling in CHO cells; CHO CRE-bla reporter (cAMP response element driving beta-lactamase), forskolin EC10, beta-lactamase ratio; Potency, µM (series often up to 38.2 µM), inactives show at the top dose activity change, negative = inhibition, hits mostly activators; AID 662; 2.5% of 71,000 active; active = well fitted activation curve with a large enough effect in the signal ratio, with a control signal flat, not every such curve was filed as active; inconclusive = small, poorly fitted or top-dose-only effect, or effect the other way, or a change in a side signal; the % refers to the signal ratio; also: % of control where 0% means no effect
#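 Using CellSensor CRE-bla CHO cells in Opti-MEM with 0.5% dialyzed FBS, compounds were titrated with EC10 NKH 477 for 3 h at 37 °C. CCF4 ratio (460/530 nm) gave %Activity; AC50 derived.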
# HEK293 cAMP cs: parental HEK293 cAMP activation (counter-screen); 2.5% of 73,000 active; parental HEK293 CNG cAMP sensor, membrane potential fluorescence; Potency, µM (highest dose often 57.1 µM), inactives show top-dose activation, hits mostly activators; also: % of control where 0% means no effect; nearly all actives have a fitted effect of over 55% in size
#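 Counterscreen for endogenous-receptor signalling: CNG-channel HEK 293 cells report cAMP rise by membrane depolarization. After 60 min dye equilibration with 100 uM RO 20-1724, compounds incubated 30 min before bottom-read fluorescence at 590 nm.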
# ERK AVP inh: inhibitors of vasopressin-stimulated ERK signaling pathway. Potency, µM (series often up to 57.5 µM), without a hit: top-dose activity, negative = inhibition, most hits filed as inhibitors. HEK293-V1b, vasopressin-stimulated pERK AlphaScreen. AID 995. 0.99% of 72,000 active; also: % is scaled to controls: 0 for no effect and ±100 for the full control effect; nearly all actives have a fitted effect of over 55% in size
#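 Phosphorylated ERK1/2 detected via AlphaScreen bead proximity in lysates of V1b-expressing HEK293 cells given 25 nM vasopressin for 5 min after 30 min compound exposure (37 °C). AC50 from Hill equation; basal DMSO 0%, vasopressin 100%.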
# * hit, by the source's call; ? = inconclusive; . = no result shown; [ ] = another dose, or the depositor's remark. Unless noted, calls follow the shape of the dose curve; as a rule, active = well fitted curve in the direction sought with a large enough effect; inconclusive = small, poorly fitted or top-dose-only effect, or another doubt; inactive = no such curve, though single readings can be large; an effect the other way counts as inactive or inconclusive. Potency is read from the fitted curve at half-maximal effect.
SMILES,Tau filament bind,TSHR agonist,CRE Fsk mod,HEK293 cAMP cs,ERK AVP inh
c1ccc(CCc2nn3c(C4COc5ccccc5O4)nnc3s2)cc1 (stereo not given),-11%,?,15%,16µM*,-23%
COc1ccccc1NC(=O)Cn1nc(C(F)(F)F)c2c1CCCC2,-3%,?,4%,20µM*,29%
CCOc1ccc(NC(=O)Cn2nnc(-c3ccccc3NC(=O)CC)n2)cc1,101%,-2%,5%,-5%,13%
CO[C@@H]1COC(=O)[C@H](COCc2ccccc2)NC(=O)C/C=C\[C@@H](C)[C@H](OC)COC(=O)[C@@H](C)NC(=O)C/C=C\[C@H]1C,.,.,.,14%[11.4 µM],11%[11.5 µM]
CC1c2[nH]c3ccccc3c2CCN1C(=O)Nc1ccccc1 (stereo not given),-3%,-10%,?,-12%,-21%
CCOC(=O)C1CCN(c2ncnc3c2oc2ccccc23)CC1,14%,?,?,25µM*,6%
CCCC(c1nnnn1Cc1ccccc1)N1CCN(c2ccccc2OC)CC1 (stereo not given),6%,?,-13%,10µM*,-10%
COc1ccccc1N1CCN(C(=O)CSc2nc(C)c(Cc3ccccc3)c(=O)[nH]2)CC1,-2%,?,6%,25µM*,13%
O=c1c(CCc2ccccc2)nc2cnc(Oc3ccccc3)nc2n1C[C@H]1CCCO1,-19%,?,13µM*,?,53%
Cc1cccc(Cn2cnc3c(nnn3Cc3ccccc3F)c2=O)c1,8%,.,1.3µM*,22%,-2%
O=c1cc(-c2cccc(O)c2)oc2c(O)c(O)ccc12,?,-14%,?,-27%,?
CCOC(=O)N/N=C1/C[C@@H](O)[C@@H](O)[C@@H]2[C@@H]3C(=O)N(C[C@@H]4CCCO4)C(=O)[C@H]3CC[C@H]12,.,-2%[11.4 µM],.,1%[11.4 µM],36%[11.5 µM]
CCC(=O)Nc1cc(-c2nn(C)c(=O)c3ccccc23)ccc1OC,3%,?,13µM*,?,-15%
CC1(C)CC2/C(CO)=C/C=C/[C@](C)(O)CC[C@]21O (stereo not given in full),.,.,.,.,8%
CCC1=C(OC(=O)N(CC)CC)N2C(=O)OC(=NCCOC)[C@]2(C)[C@H]2C1=CC[C@H]1C(=O)N(CC(=O)OC)C(=O)[C@H]12,.,.,.,.,-6%
Cc1ccc(-c2nn(C)c(=O)c3ccccc23)cc1S(=O)(=O)N1CCOCC1,2%,23%,3.2µM*,10%,?
COc1cc(C)c(C(C)C)cc1S(=O)(=O)N1CCN(C)CC1,9%,-2%,5%,8%,20%
c1ccc2c(c1)nc(Nc1ccc3c(c1)OCO3)c1nnnn12,6%,6%,?,14%,-24%
C=C(CC(=O)OC)C[C@]1(CC(=O)OC)CC2(CC=C(C)C)C(=O)C(C(=O)c3ccccc3)=C(OC(=O)c3ccc(Br)cc3)C(CC=C(C)C)(C1)C2=O (stereo not given in full),.,6%[11.4 µM],.,1%[11.4 µM],27%[11.5 µM]
CC(=O)N1CCN(c2ccc(NCc3ccc4c(c3)OCO4)cc2)CC1,?,2%,?,-3%,-18%
COc1cc2ccccc2cc1C(=O)Nc1cccnc1,11%,?,?,?,-23%
Cc1ccc(-c2csc(=S)n2CC(=O)OCC(=O)NCc2ccco2)cc1,-6%,?,?,32µM*,?
COc1cccc(Cn2c(=O)c(-c3cn(C)c4ccccc34)nc3cnc(N4CCNCC4)nc32)c1,344%,1%,?,-10%,17%
CC1Cc2nc(SCC(=O)Nc3nccs3)n(Cc3ccccc3)c(=O)c2S1 (stereo not given),108%,6%,13µM*,-1%,.
COc1cc(C)c(C(C)C)cc1S(=O)(=O)n1cnc(C)c1,-23%,.,13µM*,25%,-14%
SMILES,Tau filament bind,TSHR agonist,CRE Fsk mod,HEK293 cAMP cs,ERK AVP inh
CC1=C(C(=O)OCc2ccccc2)C(c2ccc([N+](=O)[O-])cc2)NC(=O)N1CCCCCC(=O)O (stereo not given),-9%,-4%,10µM*,24%,8%
Cn1nc(-c2ccc(OCC(=O)Nc3cccnc3)cc2)c2ccccc2c1=O,5%,2%,?,-6%,32µM*
Cc1nc(NCCN2CCOCC2)c2oc3ccccc3c2n1,202%,1%,?,-1%,7%
COc1cccc(Cn2c(=O)c(C)nc3cnc(N(C)C)nc32)c1,4%,?,13µM*,?,-16%
COC(=O)CN=C1OC(=O)N2C(=O)C3=C4C(C[C@H]5C(=O)N(c6ccccc6)C(=O)[C@H]5[C@H]4[C@@]12Cc1ccccc1)[C@H]1C(=O)N(c2ccccc2)C(=O)[C@H]1[C@H]3C (stereo not given in full),.,.,.,.,8%
CCCCCCNc1cc2n(c(=O)n1)CCc1cc(OC)c(OC)cc1-2,111%,.,2µM*,1%,?
S=C(Nc1ccccn1)c1ccccn1,25µM*,-4%,1%,13%,-18%
Cc1cccc2cc(CN(CC3CCCO3)C(=O)c3cccnc3)c3nnnn3c12 (stereo not given),-6%,1%,4µM*,-9%,0%
C[C@@](N)(C(=O)O)c1ccc(P(=O)(O)O)cc1,?,3%,?,5%,-9%
c1coc(Cn2nnnc2CN2CCN(C3CCCCC3)CC2)c1,2%,0%,-5%,19%,19%
CN(C)c1ncnc2ccc(-c3cccnc3)cc12,-1%,4%,3.2µM*,15%,?
COC(=O)c1ccc(CSc2nc3ccccc3c(=O)n2-c2ccc(OC)c(OC)c2)o1,185%,14%,13µM*,28%,13%
O=C(CSc1nc(Nc2ccccc2)nc(N2CCOCC2)n1)Nc1ccc2c(c1)OCCO2,289%,25µM*,6.3µM*,10%,-26%
c1ccc2c(c1)Cn1nnnc1-2,-5%,2%,2%,3%,-14%
Brc1cccc(-c2nnc(-c3ccccc3)o2)c1,66%,?,9%,?,7%
O=C1c2ccccc2C(=O)N1Cc1ccc2c(c1)OCO2,-10%,?,0%,?,9%
CCOC(=O)c1c(-c2ccc(C)o2)csc1NC(=O)CSc1nnnn1-c1ccccc1,14%,?,?,?,30%
C=CCNc1ncnc2c1cnn2-c1ccc(C)cc1C,-1%,2%,-3%,-7%,.
CCC(C)Nc1ccc(NC(C)CC)cc1 (stereo not given),16µM*,?,-8%,-1%,6%
CCCCNc1cc(NC(C)=O)cc2cc(OC)c(OC)cc12,25µM*,-12%,?,-15%,?
FC(F)(F)c1ccccc1-c1nccc(N2CCNCC2)n1,-18%,0%,-2%,-3%,10%
CN1CCN(c2ccccc2NC(=O)c2ccc(Br)o2)CC1,6%,3%,25%,13%,20µM*
Cc1ccc2nc(NC(=O)CN(C)S(=O)(=O)c3ccc(Br)s3)sc2c1,-20%,-1%[11.4 µM],-22%,8%,4µM*
